ROMK primary – modulates human ROMK potassium channel activity; P48048; Tet-inducible ROMK, thallium flux fluorescence; actives lie on both sides; B-score at 10 µM; hit rate 2% among 130,000;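 active = signal ratio slope over the read window, or its plate-corrected B-score, at least 3 SD from the plate mean, either direction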;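 also: B-score of the F/F0 ratio slope over 7 to 12 s after thallium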
Target sequence (P48048 whole entry, looked up): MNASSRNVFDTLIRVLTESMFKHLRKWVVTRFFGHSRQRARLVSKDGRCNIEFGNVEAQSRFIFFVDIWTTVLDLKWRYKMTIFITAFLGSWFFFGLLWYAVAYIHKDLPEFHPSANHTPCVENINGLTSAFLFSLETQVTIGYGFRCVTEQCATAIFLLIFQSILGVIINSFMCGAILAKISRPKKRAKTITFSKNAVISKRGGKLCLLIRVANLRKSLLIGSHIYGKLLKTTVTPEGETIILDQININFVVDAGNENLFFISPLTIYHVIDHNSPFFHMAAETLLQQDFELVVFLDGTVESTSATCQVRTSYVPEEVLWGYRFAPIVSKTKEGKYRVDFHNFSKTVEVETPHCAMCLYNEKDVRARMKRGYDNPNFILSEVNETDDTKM
Ins promoter up – MIN6 insulin promoter up-regulation; z-score at 5 µM; hit rate 0.3% among 190,000; MIN6 insulin promoter-GFP reporter, high-content imaging; active compounds read high;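 active = z-score above 3 at 5 µM with at least 500 cells counted in the well; inconclusive = wells under 500 cells, flagged as cytotoxic or low count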
KCC2 mod – modulators of human KCC2 chloride dependent transport; KCC2 cells, thallium flux FluoZin-2 fluorescence; B-score of Tl+ flux slope (higher = more flux/activation; lower = inhibition) at 10 µM; hit rate 2.2% among 190,000; AID 1456;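 active = thallium flux slope and its plate-corrected score both differing from the plate sample mean at a set confidence after two filtering rounds, in either direction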;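 also: slope of fluorescence scaled to starting intensity during 10 to 20 s after thallium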
Lmaj promast – reduces viability of Leishmania major promastigotes; resazurin fluorescence viability; inhibition, % at 10 µM; hit rate 9% among 200,000; AID 1063; in the data active = inhibition above about 50%;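 also: promastigotes grown with compound for 44 hours at 28 °C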
WT yeast gro inh – growth inhibition of WT yeast, mitochondrial fusion screen | hit rate 2.1% among 190,000 | mitochondrial fusion phenotypic screen, WT strain | inhibition, % at 10 µM | AID 1362; in the data active = inhibition above about 58%; tested in S. cerevisiae
Insulin prom inh – TRM-6 insulin promoter activity inhibition. TRM-6 cells (human fetal islet line), insulin promoter-eGFP reporter, imaging; reporter expression induced with tamoxifen. inhibition, % at 2 µM. hit rate 0.9% among 130,000. AID 1273;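 active = inhibition above the mean plus 3 SD, with well images judged a real hit on visual review, cut at about 60% in these data, passing the limit was not always enough; inconclusive = inhibition over the cutoff but images rejected on review; inactive = inhibition not above the cutoff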
The depositor's hits bear a star; ? = inconclusive; . = no result given. Hits are enriched below; roughly 12% of the tested compounds scored in any of these assays.

SMILES	ROMK primary	Ins promoter up	KCC2 mod	Lmaj promast	WT yeast gro inh	Insulin prom inh
S=C(Nc1ccccc1)N1CCN(c2ccc(N3CCOCC3)nn2)CC1	-0.798	-0.4	-0.173	-8.6	-1.5	75.0*
Cn1c(Cl)c(/C=N/OC(=O)C2CC2)c2ccccc21	1.51	0.13	-0.398	5.6	48.5	-30.0
Cc1ccc(NC(=O)CSc2nnc(C)c(=O)[nH]2)cc1C	.	-0.05	0.632	-5.1	-14.1	-60.0
Cc1ncc(CO)c(/C=N/NC(=O)c2ccc(Br)cc2)c1O	.	0.01	0.102	97.7*	-1.4	31.2
CCc1oc2c(C)c(O)ccc2c(=O)c1-c1ccc2ccccc2n1	.	.	.	-1.0	4.0	20.8
O=C(COC(=O)/C=C/c1ccccc1[N+](=O)[O-])NC1CCS(=O)(=O)C1 (stereo not given)	-0.0456	0.07	0.411	-7.2	14.5	38.1
O=C(Nc1ccccc1N1CCOCC1)c1ccccc1[N+](=O)[O-]	.	2.77	0.188	-1.5	-9.2	-16.7
Cc1ccsc1/C=N/NC(=O)c1ccncc1	0.917	-1.21	0.67	-2.5	-4.3	18.5
COc1ccc2[nH]cc(CCNC(=O)c3ccc([N+](=O)[O-])cc3)c2c1	-0.859	.	-1.41	3.1	-16.1	.
Cc1cccc(NC(=O)CSc2nsc(SCC(=O)Nc3cccc(C)c3)c2C#N)c1	0.389	1.27	-0.683	68.9*	12.3	-27.8
CCCn1c(CN(C)Cc2ccccc2)nc2c1c(=O)n(C)c(=O)n2C	.	-1.5	0.758	-6.0	-4.1	0.0
COCCNC(=O)c1ccccc1NC(=O)c1ccccc1N(C)S(=O)(=O)c1ccccc1	-0.661	-0.1	-0.0801	-0.2	5.6	-17.1
CC(C)NC(=O)c1onc(CSc2ccc(F)cc2)c1C(=O)O	.	0.65	-0.084	2.8	0.7	89.2*
O=C(Cc1ccc(Cl)cc1Cl)OCC(=O)N1CCN(C(=O)c2ccco2)CC1	0.00827	.	-1.05	-5.2	.	4.8
O=C(/C=C/c1ccc(Cl)c([N+](=O)[O-])c1)Nc1ccc(N2CCCC2)cc1	0.486	-0.05	1.33	66.8*	10.5	13.2
CCN(CC)CCNC(=O)CSc1c2c(nc3cc(Cl)ccc13)CCCC2	.	-2.16	-0.41	100.6*	-7.6	21.4
Cc1cccc(Nc2c([N+](=O)[O-])cc(C(=O)N3CC(=O)Nc4ccccc43)cc2[N+](=O)[O-])c1	0.0735	-0.18	-1.53	81.7*	-16.8	.
c1ccc2c(N3CCOCC3)nc(-c3ccncc3)nc2c1	.	.	-0.831	91.8*	-17.4	24.1
CCCCc1ccc(NC(=S)Nc2ccc(Cl)c(S(=O)(=O)N(C)C)c2)cc1	-0.338	-0.03	0.29	86.9*	77.1*	-11.5
CCN1C(=O)C(O)(CC(=O)c2ccc(-n3cccc3)cc2)c2ccccc21 (stereo not given)	.	0.46	-0.44	-7.5	7.8	.
Cc1cccc(C)c1Oc1nc(-c2ccccc2)ncc1S(=O)(=O)c1ccccc1	.	-2.1	1.22	53.9*	42.7	13.3
O=C(/C=C/c1ccc(S(=O)(=O)N2CCOCC2)cc1)NC(=S)Nc1ccc(Cl)cc1Cl	-0.0311	0.41	-0.105	20.1	27.5	.
COc1ccc(C2=C/C(=C/c3cccnc3)C(=O)O2)cc1OC	-0.171	.	-2.58	-5.0	-1.9	32.3
O=C(COc1ccc(Br)cc1CNC1CCCC1)Nc1ccccc1	-0.0159	0.02	-1.12	53.1*	20.0	.
N#CCOc1nc(N2CCCC2)nc(N2CCCC2)n1	-0.198	0.93	0.0877	96.8*	0.1	17.2
SMILES	ROMK primary	Ins promoter up	KCC2 mod	Lmaj promast	WT yeast gro inh	Insulin prom inh
O=C(NC1=NCCS1)c1sc2ccccc2c1Cl	.	0.04	0.0901	-1.3	8.0	-15.9
Cc1cc(C(=O)NC2CCCc3ccccc32)c(C)o1 (stereo not given)	-0.21	-0.81	0.427	34.0	11.7	0.0
CCOC(=O)Cn1nc(C)c2c1CCCC2=O	.	0.07	0.104	0.1	23.0	54.3
CCOc1ccc(S(=O)(=O)NCc2ccc(Cl)cc2)c2cccnc12	-1.85	-0.08	-1.01	99.3*	-3.8	0.0
Cc1cc2nc(CN(C)Cc3c(C(=O)N(C)C)nc4ccc(Cl)cn34)[nH]c2cc1C	-0.162	0.03	0.501	14.8	-0.8	-7.1
O=C1C2C3C=CC(C3=C(c3ccccc3)c3ccccc3)C2C(=O)N1CCO (stereo not given)	0.426	0.21	-1.85	97.6*	26.7	-24.1
CCC(=O)N1CCN(c2ccc(NC(=S)NC(=O)c3cccc([N+](=O)[O-])c3)cc2)CC1	.	-0.29	1.22	-4.2	-2.9	.
CC1Cc2ccccc2N1C(=O)COC(=O)c1ccc(O)cc1 (stereo not given)	.	0.76	-3.2	.	.	.
CN1C(=O)/C(=C\c2cc(N=Nc3ccccc3)ccc2O)SC1=S	0.118	0.68	-0.704	-1.7	12.5	.
CCCCc1ccc(NC(=S)NCc2cccc(OC)c2)cc1	0.00779	0.02	-1.43	9.8	65.9*	.
CC1CCN(CCCCOc2cccc(Br)c2)CC1	-1.23	0.81	0.165	95.2*	26.0	33.3
CC(C)Oc1cccc(C(=O)C2CCCN(Cc3ccc(Oc4ncccn4)cc3)C2)c1 (stereo not given)	.	-0.23	0.374	79.1*	6.9	.
CCCCn1c(CN(C)Cc2ccccc2)nc2c1c(=O)n(C)c(=O)n2C	-1.96	-2.97	.	4.9	14.6	71.4*
Cc1cc(Cl)c(S(=O)(=O)NCc2ccncc2)cc1OCC(N)=O	.	1.22	0.751	-3.1	2.8	-15.8
CC1=NOC(=O)/C1=C\c1ccc(-c2ccc(Br)cc2)o1	-0.754	.	-0.275	62.0*	75.4*	25.0
NC(=S)N/N=C\c1ccccc1OCc1ccccc1	-0.815	0.12	-0.219	67.9*	54.1	.
NNc1nc2c(Cl)ccc(Cl)c2s1	.	-0.35	-1.4	97.6*	18.8	22.2
CN(C(=O)CSc1nnc(-c2ccc(Cl)cc2)n1CC1CCCO1)C1CCS(=O)(=O)C1 (stereo not given)	-0.899	0.15	1.43	-3.9	-18.1	.
CC(C)(C)Nc1nc(Cl)nc(NC(C)(C)C)n1	.	-0.77	0.657	21.1	-11.9	-6.9
Cc1nn(C2CCS(=O)(=O)C2)c(Cl)c1/C=C/C(=O)OCC(=O)c1c[nH]c2ccccc12 (stereo not given)	-0.902	-0.71	-1.22	59.8*	-12.7	5.6
CCN(CC)CCCNC(=O)c1ccc2c(SCC(=O)O)c3c(nc2c1)CCC3	0.137	-0.1	2.33	-6.7	15.1	38.9
Cc1nc2sc(C(=O)OC(C)C)c(N)c2c(C)c1C	0.102	-0.25	0.524	-1.4	0.4	100.0*
O=C(N/N=C/c1c[nH]c2ccccc12)c1ccncc1	0.423	-0.18	0.216	55.8*	1.4	16.9
CCCc1nc2c(nnn2Cc2ccccc2F)c(=O)[nH]1	-0.264	0.48	.	-9.6	4.5	18.8
O=C(Nc1ccccc1Oc1ccccc1)c1cc([N+](=O)[O-])ccc1Cl	.	0.15	-0.0384	16.8	75.7*	.

Bioassay records deposited in PubChem BioAssay by several laboratories.
